{
  "source": "the supplement of paper PMC8728848",
  "assay_in_all_cases": "glycan array binding signal (z-score within array); higher = stronger binding",
  "conditions_in_all_cases": "glycan notation: IUPAC condensed, linker removed",
  "key": {"[1]": {"test_system": "GlcNAc(b1-2)[GlcNAc(b1-6)]Man(a1-6)[GlcNAc(b1-2)Man(a1-3)]Man(b1-4)GlcNAc(b1-4)GlcNAc", "summary_of_the_method": "(§1)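 Columns mapping to the same glycan were averaged after glycan names were converted to IUPAC-condensed notation. The data come from 3228 arrays in the Consortium for Functional Glycomics database, limited to those with an available protein sequence. Binding is reported as a within-array Z-score averaged across arrays of one protein sequence and across linkers.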"}, "[2]": {"test_system": "GlcNAc(b1-3)Gal(b1-4)GlcNAc(b1-3)Gal(b1-4)GlcNAc(b1-2)Man(a1-3)[GlcNAc(b1-3)Gal(b1-4)GlcNAc(b1-3)Gal(b1-4)GlcNAc(b1-2)Man(a1-6)]Man(b1-4)GlcNAc(b1-4)GlcNAc", "summary_of_the_method": "as §1"}, "[3]": {"test_system": "GlcNAc(b1-3)Gal(b1-4)GlcNAc(b1-6)[GlcNAc(b1-3)Gal(b1-3)]GalNAc", "summary_of_the_method": "as §1"}, "[4]": {"test_system": "GlcNAc(b1-2)[GlcNAc(b1-6)]Man(a1-6)[GlcNAc(b1-2)Man(a1-3)]Man(b1-4)GlcNAc(b1-4)[Fuc(a1-6)]GlcNAc", "summary_of_the_method": "as §1"}, "[5]": {"test_system": "GlcNAc(b1-3)Gal(b1-4)GlcNAc(b1-2)[GlcNAc(b1-3)Gal(b1-4)GlcNAc(b1-6)]Man(a1-6)[GlcNAc(b1-3)Gal(b1-4)GlcNAc(b1-2)Man(a1-3)]Man(b1-4)GlcNAc(b1-4)GlcNAc", "summary_of_the_method": "as §1"}, "[6]": {"test_system": "GlcNAc(b1-3)Gal(b1-4)GlcNAc(b1-3)Gal(b1-4)GlcNAc(b1-2)[GlcNAc(b1-3)Gal(b1-4)GlcNAc(b1-3)Gal(b1-4)GlcNAc(b1-6)]Man(a1-6)[GlcNAc(b1-3)Gal(b1-4)GlcNAc(b1-3)Gal(b1-4)GlcNAc(b1-2)Man(a1-3)]Man(b1-4)GlcNAc(b1-4)[Fuc(a1-6)]GlcNAc", "summary_of_the_method": "as §1"}, "[7]": {"test_system": "GlcNAc(b1-3)Gal(b1-4)GlcNAc(b1-3)Gal(b1-4)GlcNAc(b1-3)Gal(b1-4)GlcNAc(b1-2)Man(a1-3)[GlcNAc(b1-3)Gal(b1-4)GlcNAc(b1-3)Gal(b1-4)GlcNAc(b1-3)Gal(b1-4)GlcNAc(b1-2)Man(a1-6)]Man(b1-4)GlcNAc(b1-4)GlcNAc", "summary_of_the_method": "as §1"}, "[8]": {"test_system": "GlcNAc(b1-3)Gal(b1-4)GlcNAc(b1-3)Gal(b1-4)GlcNAc(b1-3)Gal(b1-4)GlcNAc(b1-2)[GlcNAc(b1-3)Gal(b1-4)GlcNAc(b1-3)Gal(b1-4)GlcNAc(b1-3)Gal(b1-4)GlcNAc(b1-6)]Man(a1-6)[GlcNAc(b1-3)Gal(b1-4)GlcNAc(b1-3)Gal(b1-4)GlcNAc(b1-3)Gal(b1-4)GlcNAc(b1-2)Man(a1-3)]Man(b1-4)GlcNAc(b1-4)[Fuc(a1-6)]GlcNAc", "summary_of_the_method": "as §1"}, "[9]": {"test_system": "GlcNAc(b1-3)Gal(b1-4)GlcNAc(b1-3)Gal(b1-4)GlcNAc(b1-3)Gal(b1-4)GlcNAc(b1-3)Gal(b1-4)GlcNAc(b1-2)Man(a1-3)[GlcNAc(b1-3)Gal(b1-4)GlcNAc(b1-3)Gal(b1-4)GlcNAc(b1-3)Gal(b1-4)GlcNAc(b1-3)Gal(b1-4)GlcNAc(b1-2)Man(a1-6)]Man(b1-4)GlcNAc(b1-4)GlcNAc", "summary_of_the_method": "as §1"}, "[10]": {"test_system": "GlcNAc(b1-3)Gal(b1-4)GlcNAc(b1-3)Gal(b1-4)GlcNAc(b1-3)Gal(b1-4)GlcNAc(b1-3)Gal(b1-4)GlcNAc(b1-2)[GlcNAc(b1-3)Gal(b1-4)GlcNAc(b1-3)Gal(b1-4)GlcNAc(b1-3)Gal(b1-4)GlcNAc(b1-3)Gal(b1-4)GlcNAc(b1-6)]Man(a1-6)[GlcNAc(b1-3)Gal(b1-4)GlcNAc(b1-3)Gal(b1-4)GlcNAc(b1-3)Gal(b1-4)GlcNAc(b1-3)Gal(b1-4)GlcNAc(b1-2)Man(a1-3)]Man(b1-4)GlcNAc(b1-4)[Fuc(a1-6)]GlcNAc", "summary_of_the_method": "as §1"}},
  "note": "The full list was thinned out, with the strongest signals kept by preference.",
  "data": [
    {"substance": "Wza (Escherichia coli), P0A930", "values": [
      {"measurement": "glycan array binding signal (z-score)", "setting": "[1]", "value": 0.119}
    ]},
    {"substance": "SiiE (Salmonella typhimurium), A0A0H3NVH0", "values": [
      {"measurement": "glycan array binding signal (z-score)", "setting": "[1]", "value": 3.14}
    ]},
    {"substance": "LcI (Legionella pneumophila)", "values": [
      {"measurement": "glycan array binding signal (z-score)", "setting": "[2]", "value": 3.83},
      {"measurement": "glycan array binding signal (z-score)", "setting": "[3]", "value": -0.064}
    ]},
    {"substance": "AgI/IIC123-GFP (Streptococcus mutans)", "values": [
      {"measurement": "glycan array binding signal (z-score)", "setting": "[4]", "value": -0.127},
      {"measurement": "glycan array binding signal (z-score)", "setting": "[5]", "value": 0.224},
      {"measurement": "glycan array binding signal (z-score)", "setting": "[6]", "value": 5.15},
      {"measurement": "glycan array binding signal (z-score)", "setting": "[7]", "value": 3.88},
      {"measurement": "glycan array binding signal (z-score)", "setting": "[8]", "value": 9},
      {"measurement": "glycan array binding signal (z-score)", "setting": "[9]", "value": -0.201},
      {"measurement": "glycan array binding signal (z-score)", "setting": "[10]", "value": 7.4}
    ]},
    {"substance": "AgI/II Vhelical-GFP (Streptococcus mutans)", "values": [
      {"measurement": "glycan array binding signal (z-score)", "setting": "[7]", "value": 0.722}
    ]},
    {"substance": "Actinohivin (Actinomycete K97)", "values": [
      {"measurement": "glycan array binding signal (z-score)", "setting": "[6]", "value": 0.545}
    ]}
  ]
}
